Screening results: PubChem BioAssay, National Center for Advancing Translational Sciences (NCATS)
Hits are enriched below; roughly 7.4% of the tested compounds scored in any of these assays.
SNCA expr inhib: Primary qHTS assay for inhibitors of alpha-synuclein gene (SNCA) expression | Potency, µM (top dose mostly 57.2 µM), without a hit: at the top dose activity change, negative = inhibition, actives largely listed as inhibitors | 140,000 compounds, 0.17% hits | AID 1671194, 2021 | HEK-293 SNCA-luciferase knock-in, luminescence, 24 h;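 note: plate controls were DMSO cells for no effect and cell-free wells for full effect; nearly all actives have a fitted effect of over 45% in size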
HEK cytotox: Cytotoxic Profiling in HEK 293 Cell Line of Diverse Libraries Using Quantitative High-Throughput Screening; Potency, µM (top dose mostly 115 µM), without a hit: top-dose activity change, negative = cytotoxicity, actives largely listed as inhibitors; 94,000 compounds, 6.6% hits; HEK 293 viability, ATP luminescence (CellTiter-Glo), 48-72 h; AID 1345083, 2018; note: nearly all actives have a fitted effect of over 60% in size
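CellTiter-Glo luminescence (cellular ATP) was read after 48 or 72 hr of compound exposure at 37 degree Celsius. Cells were HEK 293 plated at 250 cells/well.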
Luciferase inh: Firefly luciferase inhibition profiling of diverse chemical library using quantitative high-throughput screening; Luciferin 4-monooxygenase (Photinus pyralis), P08659; purified P. pyralis luciferase, luminescence, biochemical; Potency, µM (top dose mostly 115 µM), actives largely listed as inhibitors; 76,000 compounds, 2.5% hits; note: nearly all actives have a fitted effect of over 65% in size
Target sequence (P08659 whole entry, looked up): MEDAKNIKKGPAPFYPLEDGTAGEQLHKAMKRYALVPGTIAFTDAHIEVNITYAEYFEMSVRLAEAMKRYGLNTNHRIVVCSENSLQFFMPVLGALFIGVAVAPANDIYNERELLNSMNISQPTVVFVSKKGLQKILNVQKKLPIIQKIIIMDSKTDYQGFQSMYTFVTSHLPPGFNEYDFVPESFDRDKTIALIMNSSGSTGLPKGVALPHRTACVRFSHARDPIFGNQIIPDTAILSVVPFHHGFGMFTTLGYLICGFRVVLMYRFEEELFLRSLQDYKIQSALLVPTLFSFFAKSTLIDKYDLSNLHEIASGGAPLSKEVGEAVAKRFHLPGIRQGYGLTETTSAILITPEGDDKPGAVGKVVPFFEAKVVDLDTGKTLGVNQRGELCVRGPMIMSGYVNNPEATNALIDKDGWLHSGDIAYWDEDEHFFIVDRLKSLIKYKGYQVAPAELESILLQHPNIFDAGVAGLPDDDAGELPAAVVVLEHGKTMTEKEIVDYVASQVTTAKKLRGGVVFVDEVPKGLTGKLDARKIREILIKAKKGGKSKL
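Biochemical qHTS: compound (6-point titration) added to 10uM D-luciferin plus 10uM ATP in Tris acetate pH 7.5 buffer with Mg, Tween-20 and BSA, then purified enzyme at 10nM; light output imaged.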
3T3 cytotox: Cytotoxic Profiling in NIH 3T3 Cell Line of Diverse Libraries Using Quantitative High-Throughput Screening | 94,000 compounds, 4.3% hits | NIH 3T3 viability, CellTiter-Glo ATP luminescence, 48-72 h | Potency, µM (titrated, usually from 96.7 µM), for the others: at the highest dose activity change, negative = cytotoxicity, most hits filed as inhibitors; note: nearly all actives have a fitted effect of over 55% in size
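Cells were seeded at 400 per well, treated with pin-transferred compound, and kept 48 or 72 hr at 37 °C before CellTiter-Glo addition and luminescence imaging of cellular ATP.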
SNCA viab count: GF-AFC viability counterscreen for inhibitors of alpha-synuclein gene (SNCA) expression; HEK-293-SNCA-luc viability, GF-AFC fluorescence, 24 h; Potency, µM (series often up to 57.1 µM), without a hit: top-dose activity change, negative = cytotoxicity, hits mostly cytotoxic; 150,000 compounds, 0.12% hits;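 note: 0% = DMSO-treated cells and -100% = medium-only wells without cells; nearly all actives have a fitted effect of over 30% in size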
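Cytotoxicity counterscreen: after 24 h compound treatment of genome-edited SNCA-luciferase HEK-293 cells, live-cell protease substrate GF-AFC read by fluorescence after 30 min; activity scaled between DMSO (0%) and medium-only (-100%), curves Hill-fitted.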
hNpr1 antagonist: Natriuretic polypeptide receptor (hNpr1) antagonism - Primary qHTS. HEK293 hNpr1 GloSensor cGMP, ANP-stimulated luminescence. Potency, µM (titrated, usually from 46.3 µM), for the others: top-dose activity change, negative = inhibition, hits mostly inhibitors. 76,000 compounds, 1.6% hits; calls by dose curve; note: nearly all actives have a fitted effect of over 60% in size
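Compound pre-incubated 30 min at room temperature on GloSensor-loaded HEK293 cells stably carrying hNpr1 and the pGS-40F cGMP biosensor. Stimulation uses hNppA at 0.1 nM final; luminescence is taken at baseline and 20 min post-agonist.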
* marks the source's active call; other numbers are inactive results; i = inactive; ? = inconclusive; / = no result shown; [ ] = remark or other dose. Unless noted, calls come from the whole dose curve; as a rule, active = well fitted curve in the direction sought with a large enough effect; inconclusive = small, poorly fitted or top-dose-only effect, or another doubt; inactive = no such curve, though single readings can be large; an effect the other way counts as inactive or inconclusive. Unless noted, % is set by controls: 0 for no effect and ±100 for the full control effect; potency is the fitted concentration of half-maximal effect.

SMILES	SNCA expr inhib	HEK cytotox	Luciferase inh	3T3 cytotox	SNCA viab count	hNpr1 antagonist
COc1ccccc1-c1cnc(Nc2ccc(Cl)cn2)c2c1CCO2	35.3%[87.6 µM]	63.1µM*	?	?	7.9%[87.6 µM]	-23.4%[70.6 µM]
Cc1cc(C)n(CCC(=O)N2CCC(c3noc(C4CC4)n3)C2)n1 (stereo not given)	3.8%	-6.5%	i	i	10.6%	-1.8%
Cc1ccsc1C(=O)N1CCC2(CC1)CC(N(C(=O)c1ccccc1)C1CC1)CCO2 (stereo not given)	-7.6%	50.1µM*	i	?	3.5%	-7.0%
CN(C)CCNC(=O)c1nc2nc(-c3ccccc3)c(Nc3ccc(F)cc3)cc2n1C	1.7%[87.6 µM]	56.2µM*	i	?	?	2.2%[70.6 µM]
COc1ccc(-c2cn3c(n2)N(C(=O)c2cccs2)CCC3)cc1	156.6%	?	35.5µM*	3.2%	-1.5%	-3.8%
COc1ccc(Cn2c3c(c(=O)n2Cc2ccccc2)CCN(C(=O)c2cocn2)C3)cc1	30.3%	i	i	25.1µM*	0.7%	7.9%
O=C(NC[C@H]1COCc2nc3cc(F)ccc3n21)c1ccc(Cl)cc1	-2.9%[87.6 µM]	70.8µM*	i	?	-25.0%[87.6 µM]	-10.5%[70.6 µM]
O=C(CNC(=O)c1cccc(-c2ccc(C(F)(F)F)cc2)c1)NCc1cccc(Cl)c1	?	28.2µM*	/	?	4.9%[12.5 µM]	/
O=C(NCc1ccccc1F)c1ccc2c(c1)CN(Cc1cccc(F)c1F)CCO2	-16.2%	?	i	?	-5.6%	6.5%
Cc1cc(C(=O)NCCc2csc(-c3cccnc3)n2)cc(S(N)(=O)=O)c1C	60.2%	?	i	-9.6%	-2.7%	0.3%
Cc1ccc(-c2nc(C(=O)N3CCN(c4ccc(C)cc4C)CC3)no2)cc1	5.3%	?	i	?	11.0%	0.0%
CC[C@H](CO)Nc1nc(Nc2cccc(-c3ccccn3)c2)c2ncn(C(C)C)c2n1	/	/	/	/	-34.5%	/
CC(Oc1cc(-n2cnc3ccc(CN4CCN(C)CC4)cc32)sc1C(N)=O)c1ccccc1C(F)(F)F (stereo not given)	/	/	/	/	-51.9%	/
O=C1NC(=NC2CCCC2)C2(CCCN(CC3CCCCC3)C2)N1c1cccnc1 (stereo not given)	?	?	/	7.08µM*	-4.4%	/
Cc1nn(-c2cccc(Br)c2)c(C)c1[C@@H]1C=C[C@@H](NC(=O)CCCC(=O)O)C1	-3.7%	i	i	i	0.8%	3.2%
COC(=O)[C@H](Cc1ccc(OC)cc1)NC(=O)[C@@H]1CN(C(=O)NC(C)C)CCN1S(C)(=O)=O	25.6%	3.1%	i	-6.7%	1.2%	-1.6%
COc1ccc(-c2ccnc3nc(-c4cccs4)nn23)cc1OC	48.0%	?	i	7.08µM*	5.8%	-2.0%
COCCNc1ncc(-c2cccc(O)c2)c2c1OCC2	33.2%[87.6 µM]	-60.2%[230 µM]	28.2µM*	-54.1%[174 µM]	-15.6%[87.6 µM]	-0.4%[70.6 µM]
COC(=O)c1nc(NC(=O)C[C@H]2NC(=O)c3ccccc3NC2=O)sc1CC(C)C	-2.3%	?	i	?	-6.9%	-12.3%
CC1=C[C@@H](CN)[C@H](C(C)C)C[C@H]1Cc1nc2ccc(F)cc2[nH]1	-28.4%[87.6 µM]	79.4µM*	i	100µM*	?	-7.2%[70.6 µM]
CC#CCn1cc2c3c(cccc31)[C@H](CC(C)C)N[C@H](C(=O)NCCN(C)C)C2	-9.9%[87.6 µM]	28.2µM*	i	39.8µM*	-12.2%[87.6 µM]	-11.4%[70.6 µM]
CC1(C)CN(Cc2cn(Cc3ccccc3)nc2-c2cc3ccccc3o2)CCO1	-19.0%	?	i	?	-14.3%	-2.7%
O=C(c1ccco1)N1CCCn2cc(-c3ccc4c(c3)OCO4)nc21	4.9%	?	i	i	1.4%	5.3%
